This is a sample that favours compounds with a hit; in the whole collection about 2.9% have one here.
EBV LMP1 NFkB = reduces LMP1-driven NF-kappaB luciferase signal. AID 504558. LMP1-induced NF-kappaB luciferase reporter cells, luminescence. 350,000 compounds, 0.69% hits. inhibition, % at 12.5 µM; in the data active means inhibition above about 41%
KKLEB cytotox = reduces viability of KKLEB cystic fibrosis airway cells. 360,000 compounds, 0.36% hits. activity change (cytotoxicity), % at 5 µM. KKLEB CF airway cells viability, ATPlite luminescence, overnight; hits give low values; cells stimulated with P. aeruginosa culture filtrate;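 active means corrected activity change at or below -50% at 5 µM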
CF NFkB inh = cystic fibrosis NF-kB activation inhibition. KKLEB NF-kB-GFP reporter, PAF-induced, GFP fluorescence overnight. inhibition, % at 5 µM. 360,000 compounds, 0.86% hits. AID 588850;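 active means at least 50% inhibition at 5 µM, scaled per plate between neutral and stimulator controls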;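 further: PAF is a Pseudomonas aeruginosa culture filtrate used as stimulus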
MITF TRPM1 inh = reduces MITF-dependent TRPM1 promoter luciferase signal; SK-MEL-5 TRPM1 promoter luciferase, 24 h; inhibition, % at 12.5 µM; 330,000 compounds, 0.83% hits;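 active means mean inhibition across replicates of 60% or more, whatever share of single replicates reaches that level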
Shn3 3UTR inh = reduces Shn3 3'UTR luciferase signal in osteoblasts; Clone20 osteoblast Shn3 3'UTR firefly luciferase, 24 h; inhibition, % at 12.5 µM; 360,000 compounds, 0.52% hits; AID 588674;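 active means mean inhibition of at least 75% with every replicate also reaching 75%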
Peg3 prom inh = Peg3 promoter activity inhibition | HeLa PEG-Prom luciferase reporter, luminescence, overnight | inhibition, % at 20 µM | 360,000 compounds, 1.7% hits | AID 588405;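 active means inhibition of at least 50% at 20 µM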
Each line names hits and unclear results; the compound was inactive in the other large screens; ! = not active in a repeat.

CCCCN(C=O)c1c(CC)nc2ccc(C(=O)N(C)Cc3ccco3)cn12	none (no result: EBV LMP1 NFkB, MITF TRPM1 inh)
CC1=C(C(=O)OCc2ccccc2)C(c2cccc([N+](=O)[O-])c2)NC(=O)N1 (stereo not drawn)	none
CC(=O)Nc1ccc(/C=C2\CCc3ccccc3C2=O)cc1	KKLEB cytotox -57
Cc1ccc(-c2nc(C(=O)NCCCN(C)C)cc3c2[nH]c2ccccc23)cc1	MITF TRPM1 inh 75.7, Peg3 prom inh 90.8
CSc1ccc(-c2cccc3nncn23)cc1	none (no result: EBV LMP1 NFkB, MITF TRPM1 inh)
COc1ccc(NCC(O)COc2ccc(C(C)(C)C)cc2)cc1 (stereo not drawn)	EBV LMP1 NFkB 42.6
Cn1cnc([N+](=O)[O-])c1S(=O)(=O)Oc1ccc(Cl)cc1	KKLEB cytotox -98, CF NFkB inh 94, MITF TRPM1 inh 68, Shn3 3UTR inh 93, Peg3 prom inh 103
Cc1cc(NCCCCCCCNc2cc(C)nc3cc([N+](=O)[O-])ccc23)c2ccc([N+](=O)[O-])cc2n1	EBV LMP1 NFkB 79, MITF TRPM1 inh inconclusive, Shn3 3UTR inh 86, Peg3 prom inh 102
Cc1ccc(-c2nc(CS(=O)CC(=O)NCc3ccc(Cl)cc3)c(C)o2)cc1 (stereo not drawn)	none (no result: MITF TRPM1 inh)
COc1cc(SC#N)ccc1N=Cc1c(C)[nH]n(-c2ccc(Cl)cc2)c1=O	Peg3 prom inh 56
CCOc1ccc(OCCCC(=O)N(CC)CC(=O)Nc2c(F)cccc2F)cc1	none
O=C(O)/C=C/c1ccc(Cn2ccnc2)cc1	EBV LMP1 NFkB 59.5!
CN(C)CCN(C(=O)c1ccc(S(=O)(=O)N(C)c2ccccc2)cc1)c1nc2cc3c(cc2s1)OCCO3	none
O=S1(=O)CC(N2CC=CC2)CN1C1CCCCC1 (stereo not drawn)	none (no result: EBV LMP1 NFkB, MITF TRPM1 inh)
COc1cc2nc(Nc3ccc(C)c(Cl)c3)nc(N)c2cc1OC	KKLEB cytotox -51, MITF TRPM1 inh 70, Peg3 prom inh 114
COC(=O)c1ccccc1NC1=C/C(=N\S(=O)(=O)c2ccc(C(=O)O)cc2)c2ccccc2C1=O	KKLEB cytotox -62, CF NFkB inh 97, MITF TRPM1 inh 90, Peg3 prom inh 105
CCCNC(=O)N1CCN(S(=O)(=O)c2ccc(C)c(C)c2)CC1	EBV LMP1 NFkB 47
O=Nc1c(O)n(Cc2cccc(C(F)(F)F)c2)c2ccccc12	CF NFkB inh 51
Cc1ccn2c(NC3CCCCC3)c(-c3cccc(-c4cccc(Cl)c4)c3)nc2c1	Peg3 prom inh 56
CCN1CCN(c2cc(SC(C)C)nc(-c3ccc(OC)cc3)n2)CC1	Peg3 prom inh 53
CC1(C(=O)NS(=O)(=O)C2CC2)CCCN(C(=O)c2cccc(OC(F)(F)F)c2)C1 (stereo not drawn)	none (no result: EBV LMP1 NFkB, MITF TRPM1 inh)
CC1(C(=O)NS(=O)(=O)c2cccs2)CCN1C(=O)CCc1ccc(Cl)cc1Cl (stereo not drawn)	none (no result: EBV LMP1 NFkB, MITF TRPM1 inh)
Cc1ccccc1/C=N/Nc1nc2ccccc2[nH]1	none
Cc1cccc(/C=C/C(=O)c2ccc([N+](=O)[O-])o2)c1	CF NFkB inh 90.3, Peg3 prom inh 100.8 (no result: MITF TRPM1 inh)
O=C(CCN1CCC(c2ccccc2)C1)c1ccc2c(c1)OCCO2 (stereo not drawn)	EBV LMP1 NFkB 82
COc1ccccc1N(C)S(=O)(=O)c1ccc(C(=O)Nc2cccc(S(=O)(=O)N3CCOCC3)c2)cc1	Peg3 prom inh 50.1
CC(C)(C)NC(=O)C(c1ccc(-c2ccccc2)cc1)N(C[C@H]1CC[C@@H]([C@@H]2CC[C@H](CO)O2)O1)C(=O)c1ccccc1F (stereo partly drawn)	none
CC1(C(=O)Nc2ccc3ccccc3c2)CCC(=O)N1C1CC1 (stereo not drawn)	none (no result: EBV LMP1 NFkB, MITF TRPM1 inh)
Cc1ccc(C(=O)NCc2ccccn2)cc1S(=O)(=O)N1CCOCC1	none
Cc1c(-c2ccc(OCCN3CCOCC3)cc2)c(=O)oc2ccc3ccccc3c12	none (no result: MITF TRPM1 inh)
O=C1C=C(N2CCOCC2)c2ccccc2C1=O	KKLEB cytotox -75.6, CF NFkB inh 84.8, MITF TRPM1 inh 84.7, Shn3 3UTR inh 96.7, Peg3 prom inh 100.6
Cc1ccc2nc(N(CCCN(C)C)C(=O)c3cc(-c4cccs4)nc4ccccc34)sc2c1	Peg3 prom inh 107
O=C(NCCCn1ccnc1)c1sc2cc([N+](=O)[O-])ccc2c1Cl	none (no result: MITF TRPM1 inh)
COc1ccc2c(c1)-c1c(ssc1=S)C(C)(C)N2C(=O)CSC1=NCCS1	none
CC1(C(=O)NS(=O)(=O)c2ccc(Cl)s2)CCN1C(=O)C1(c2ccccc2)CCCC1 (stereo not drawn)	none (no result: EBV LMP1 NFkB, MITF TRPM1 inh)

Screening results (PubChem)
